Screens: PubChem BioAssay, National Center for Advancing Translational Sciences (NCATS)
SMN2 splice up – increases expression of the SMN2 splice variant; HEK293 SMN2-luciferase splicing reporter, luminescence, 30-36 h; Potency, µM (series often up to 46.1 µM), for inactives: at the highest dose activity change, positive = activation, usual class: activators; 2.8% of 210,000 active; AID 1458; further: % of control where 0% means no effect; nearly all actives have a fitted effect of over 55% in size
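qHTS luciferase splicing reporter: luminescence rises when SMN2 exon 7 is included in transfected HEK293 cells. Compound exposure lasted 30-36 h at 37C, with 4.5 mM final sodium butyrate as control, followed by a ONE-Glo read.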
Rab9 prom act – Rab9 promoter activation | Huh7 Rab9 promoter-luciferase reporter, luminescence, 24 h | Potency, µM (highest dose often 9.22 µM), without a hit: at the top dose activation, negative = inhibition, usual class: activators | 2.8% of 320,000 active | AID 485297; further: % of control where 0% means no effect; nearly all actives have a fitted effect of over 60% in size
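Stable Rab9-luc Huh7, 1500 cells/well, 2 h settle; cmpd in DMSO, 24 h, 37 °C/5% CO2; luciferase reagent 10 min RT; luminescence.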
ELG1 genotox – genotoxicity induction in ELG1-luciferase HEK293T cells | Potency, µM (highest dose often 46 µM), for the others: at the highest dose activity change, positive = activation, actives largely listed as activators | 1.3% of 330,000 active | HEK293T ELG1-luciferase reporter, luminescence, 16 h | AID 504466; further: % of control where 0% means no effect; nearly all actives have a fitted effect of over 60% in size
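After overnight (16 hr) compound treatment at 37 °C, ELG1-luciferase HEK293T cells were lysed with ONE-Glo; luminescence quantified 30 min later at room temperature.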
NPC1 promoter act – activators of NPC1 promoter. 2.4% of 320,000 active. AID 485313. Huh7 NPC1 promoter luciferase reporter, 24 h. Potency, µM (highest dose often 9.22 µM), without a hit: at the top dose activation, actives largely listed as activators; further: % of control where 0% means no effect; nearly all actives have a fitted effect of over 60% in size
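Luminescence read-out of NPC1 promoter-driven luciferase in stably transfected Huh7 cells; compounds delivered in DMSO and left 24 h at 37C, 5% CO2, qHTS titration format.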
FLuc modulator – inhibits or activates purified firefly luciferase, miR-21 counter-screen; purified FLuc, Km substrates, luminescence inhibition; P08659; Potency, µM (highest dose often 57.5 µM), for inactives: at the top dose activity change, negative = inhibition, actives largely listed as inhibitors; 6.9% of 360,000 active;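 further: plate controls were vehicle for no effect and reference inhibitor for full effect; nearly all actives have a fitted effect of over 55% in size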
Target sequence (P08659 whole entry, looked up): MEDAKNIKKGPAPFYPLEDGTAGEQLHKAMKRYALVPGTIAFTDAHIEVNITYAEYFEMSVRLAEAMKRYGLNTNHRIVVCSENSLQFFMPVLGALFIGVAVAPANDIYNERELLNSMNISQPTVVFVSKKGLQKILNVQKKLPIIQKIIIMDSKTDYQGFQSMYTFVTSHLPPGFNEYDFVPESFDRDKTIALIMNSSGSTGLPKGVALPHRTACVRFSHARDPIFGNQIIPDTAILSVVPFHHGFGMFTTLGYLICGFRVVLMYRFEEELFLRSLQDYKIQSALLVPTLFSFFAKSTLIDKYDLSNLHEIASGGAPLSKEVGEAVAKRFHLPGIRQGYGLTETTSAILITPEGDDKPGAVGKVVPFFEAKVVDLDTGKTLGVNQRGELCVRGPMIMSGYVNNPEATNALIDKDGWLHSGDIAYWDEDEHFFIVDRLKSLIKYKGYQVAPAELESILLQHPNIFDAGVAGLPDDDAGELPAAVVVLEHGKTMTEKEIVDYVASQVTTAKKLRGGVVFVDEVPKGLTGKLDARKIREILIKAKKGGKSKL
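Biochemical qHTS of compounds, final roughly 60 µM downward over six points, against 10 nM purified firefly luciferase using Km concentrations of substrates (10 uM D-luciferin, 10 uM ATP) in Tris acetate pH 7.5 buffer; luminescence output.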
* = called active by the depositor; ? = inconclusive; · = not tested or not shown; [ ] = dose if it differs, or a comment. An excerpt weighted towards active compounds, which were near 7.5% of everything screened. The call rests on the fitted dose curve; in most records, active means well fitted curve in the direction sought with a large enough effect; inconclusive means small, poorly fitted or top-dose-only effect, or another doubt; inactive means no such curve, though single readings can be large; an effect the other way counts as inactive or inconclusive. Potency means the concentration at half of the fitted maximal effect.

SMILES	SMN2 splice up	Rab9 prom act	ELG1 genotox	NPC1 promoter act	FLuc modulator
CC1CCCCN1c1csc2ccc(F)cc2c1=O (configuration not stated)	·	·	·	·	7.57µM*
Cc1ccc2nc(-c3ccco3)c(Nc3ccc4c(c3)OCCO4)n2c1	7.8%	·	·	·	10.7µM*
COC(=O)CN(C)C(=O)c1ccc2nc(Cc3cccc(Cl)c3)oc2c1	·	3.55µM*	?	2.82µM*	23.9µM*
Cc1nc2sc3c(c2c(=O)n1N)CCC3	18.8%	1.4%	5.8%	0.4%	6.9%
NS(=O)(=O)c1ccc(N/N=C/C=C/c2ccccc2[N+](=O)[O-])cc1	·	?	?	?	16.9µM*
CCOC(=O)C(/C(N)=N/C(=O)Nc1ccccc1)=C(\C)O	-4.3%	1.5%	4.2%	6.3%	6.01µM*
O=C(Nc1ccc2nc(-c3cccnc3)[nH]c2c1)c1ccco1	11.3%	-3.7%	-1.0%	-3.4%	?
CCOc1ccc(NC(=O)CCc2c(C)nc3cc(-c4ccccc4OC)nn3c2C)cc1	-2.9%	·	·	·	-9.1%
NS(=O)(=O)c1ccc(NC(=S)NC(=O)c2ccc(-c3ccccc3)cc2)cc1	-26.7%	0.3%	16.2%	-6.1%	-0.3%
O=C(CNC(=O)c1ccccc1)c1ccccc1	·	0.447µM*	?	0.708µM*	6.75µM*
O=C(N/N=C/c1ccc([N+](=O)[O-])cc1)c1cc(C2CC2)[nH]n1	·	-3.5%	8.1%	2.0%	6.9%
COc1cc(CO)ccc1OCC(=O)N1CCc2ccccc21	·	25.5%	15.1%	15.7%	-6.5%
COC(=O)c1sc(-c2ccc(Cl)cc2)cc1NC(=O)c1ccccc1C(=O)O	·	-1.3%	0.3%	-1.0%	21.3µM*
COc1ccc(C(NC(=O)CN2CCCCCC2)c2ccc(OC)cc2)cc1	·	0.2%	-3.4%	1.0%	0.7%
Cc1cc(C)n(CC(=O)O)n1	-2.6%	-0.1%	1.5%	-2.9%	2.9%
Cc1cc(NC(=O)c2cc(C(C)(C)C)oc2C)no1	·	-3.6%	-0.7%	1.6%	-2.9%
Cc1ccccc1C(=O)Nc1ccc(N2CCCC2)cc1	·	?	1.0%	?	9.53µM*
CN=CC1=C(O)c2ccccc2C1=O	17.3%	0.4%	11.2%	3.8%	2.9%
CCc1ccc(O)c(N=Cc2ccccc2O)c1	·	14.6%	0.1%	-4.6%	1.8%[2.3 µM]
COc1ccc(CNC(=O)COC(=O)Cc2ccsc2)cc1	3.1%	-2.7%	3.7%	-3.2%	2.5%
COc1ccccc1N1CCN(S(=O)(=O)CCNC(=O)COc2ccc(C(C)C)cc2)CC1	·	·	·	·	23.9µM*
O=C(Cc1ccccc1)c1nc2ccccc2s1	3.98µM*	2.82µM*	?	2.51µM*	10.7µM*
O=C(COC(=O)CNC(=O)c1sc2ccccc2c1Cl)NC1CCS(=O)(=O)C1 (configuration not stated)	·	2.0%	-1.8%	-0.8%	16.9µM*
CCOC(=O)c1cccc(-c2ccc(C=O)o2)c1	13.2%	17.7%	10.0%	13.3%	-18.2%
COc1ccc(-c2cc(C(=O)Nc3cccc(O)c3)no2)cc1	·	3.98µM*	?	?	0.379µM*
SMILES	SMN2 splice up	Rab9 prom act	ELG1 genotox	NPC1 promoter act	FLuc modulator
N#Cc1ccc(NC(=O)COC(=O)CNC(=O)C2CCCCC2)cc1	-5.3%	-5.9%	2.8%	17.4%	-19.6%
CSc1ccccc1OCc1cc(C(=O)NC(C)Cc2cccc(C)n2)no1 (configuration not stated)	·	?	-10.0%	?	19µM*
O=C(N/N=C/c1cn(-c2ccccc2)nc1-c1ccccc1)c1ccco1	?	16.1%	-0.6%	9.2%	-14.7%
COc1cccc(NC(=O)CN(C)C(=O)c2sc3cc(Cl)ccc3c2Cl)c1	·	0.3%	-3.0%	-2.2%	4.4%
Cc1cccc2c1ncc1c(=O)n(-c3ccccc3)[nH]c12	·	2.24µM*	?	3.16µM*	4.26µM*
O=C(CCSc1ccccn1)c1ccccc1	2.7%	-1.6%	-1.6%	-1.4%	6.01µM*
Nc1ccc2nc(C3CCCCC3)[nH]c2c1	·	8.2%	7.7%	3.5%	?
CCN(C(=O)CSc1nc(-c2ccccc2)no1)c1ccccc1	·	·	·	·	0.2%
Cc1cc(C(=O)N/N=C/c2ccc(O)c(O)c2O)c(C)n1-c1ccccc1	-37.5%	-2.9%	-5.1%	-0.4%	10.7µM*
Cc1sc(=NC(=O)c2ccco2)n(C)c1-c1ccc(F)cc1	3.55µM*	2µM*	?	2.82µM*	2.39µM*
CC(/C=N/N1CCN(c2ccccc2)CC1)=C\c1ccco1	14.1µM*	?	?	2µM*	2.39µM*
C/C(=N\NC(=O)c1ccncc1)c1cccc(NC(=O)c2ccc(C(C)(C)C)cc2)c1	·	2µM*	-21.1%	1.41µM*	0.12µM*
COc1ccc(/C=N\n2nnc3ccccc32)cc1	0.794µM*	0.224µM*	?	0.316µM*	0.19µM*
Brc1ccc2nc(-c3cccs3)c(NCC3CCCO3)n2c1 (configuration not stated)	·	26.9%	-8.1%	?	12µM*
COc1ccc(NS(=O)(=O)c2ccc3c(c2)CC(C)N3C(C)=O)c(OC)c1 (configuration not stated)	·	·	·	·	-6.5%
COc1ccc(/C=N/Nc2nc(-c3cccnc3)nc3ccccc23)c(OC)c1	·	1.1%	-9.6%	1.5%	2.39µM*
Oc1ccccc1-c1cc(-c2cccc(F)c2)n[nH]1	?	14.0%	?	-1.1%	5.36µM*
O=C(N/N=C/c1sc2ccccc2c1O)c1ccccc1	-107.0%	-30.3%	?	-27.0%	16.9µM*
COC(=O)c1ccccc1NC(=O)Nc1nnc(N2CCCCC2C)s1 (configuration not stated)	2.9%	-2.2%	0.7%	1.5%	4.0%
CCOc1ccc(-c2cc(C(=O)NCC3CCCO3)c3ccccc3n2)cc1 (configuration not stated)	?	17.6%	-11.1%	12.8%	5.36µM*
COc1ccc(/C=C(\C#N)C(=O)Nc2cccnc2)cc1	1.9%	0.6%	1.4%	-2.8%	?
O=C(NC(=O)c1c(F)cccc1F)O/N=C1\CCCc2occc21	·	9.2%	0.1%	1.2%	-0.5%
CC1CCN(CC(=O)N2CCc3ccccc32)CC1	·	4.6%	1.5%	18.5%	-1.5%
O=C(NCCOC(=O)c1ccc(Cl)c(S(=O)(=O)N2CCCCC2)c1)c1ccncc1	-25.6%	-2.3%	-0.6%	-3.4%	-2.1%
